# Source: the supplement of paper PMC10849652
# The full data set covers some 7,900 targets. This sample favours those with a hit. About 0.6% of all pairs of compound and target were hits. Values without a mark were called inactive.
# Experiments:
# Assay in all cases: log2 fold change, soluble protein after heating vs DMSO (PISA); higher = thermal stabilisation; K562 cells, 10 uM, 30 min; active = over 0.2 and 3.5 SD of the protein, either way, in both replicates (recomputed)
# [1] = compound: COC1=CC=C(C=C1)CN2C=CC3=C2C=C(C=C3)C(=O)NO
# Summary of the method: (§1)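 K562 cells at 2×10^6 cells/mL were exposed to 10 μM compound for 30 min, then aliquots were heated for 3 min across 48°C-58°C, pooled, and extracted in PBS containing 0.5% NP-40 at 4°C. The supernatant after 21,000xg for 90 min was taken as soluble protein and measured by TMTpro 16plex LC-MS/MS with channel sums equalised. Thermal stability is reported relative to control samples, with values from duplicates. Fold changes are given on a log2 scale.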
# filanesib = compound: CON(C)C(=O)N1N=C(c2cc(F)ccc2F)S[C@@]1(CCCN)c1ccccc1 [filanesib]
# Summary of the method: as §1
# zotarolimus = compound: CO[C@H]1C[C@@H]2CC[C@@H](C)[C@@](O)(O2)C(=O)C(=O)N2CCCC[C@H]2C(=O)O[C@H]([C@H](C)C[C@@H]2CC[C@H](n3cnnn3)[C@H](OC)C2)CC(=O)[C@H](C)/C=C(\C)[C@@H](O)[C@@H](OC)C(=O)[C@H](C)C[C@H](C)/C=C/C=C/C=C/1C [zotarolimus]
# Summary of the method: as §1
# idasanutlin = compound: COc1cc(C(=O)O)ccc1NC(=O)[C@@H]1N[C@@H](CC(C)(C)C)[C@](C#N)(c2ccc(Cl)cc2F)[C@H]1c1cccc(Cl)c1F [idasanutlin]
# Summary of the method: as §1
# alisertib = compound: COc1cc(Nc2ncc3c(n2)-c2ccc(Cl)cc2C(c2c(F)cccc2OC)=NC3)ccc1C(=O)O [alisertib]
# Summary of the method: as §1
# [2] = compound: COc1cc2nc(-c3cc(F)ccc3O)nc(N[C@@H]3CNC[C@H]3C(C)(C)O)c2cc1OC
# Summary of the method: as §1
# gefitinib = compound: COc1cc2ncnc(Nc3ccc(F)c(Cl)c3)c2cc1OCCCN1CCOCC1 [gefitinib]
# Summary of the method: as §1
# [3] = compound: COc1cccc2cc(-c3nc([C@H]4CC[C@H](C(=O)O)CC4)n4ncnc(N)c34)[nH]c12
# Summary of the method: as §1
# lapatinib = compound: CS(=O)(=O)CCNCc1ccc(-c2ccc3ncnc(Nc4ccc(OCc5cccc(F)c5)c(Cl)c4)c3c2)o1 [lapatinib]
# Summary of the method: as §1
# pictilisib = compound: CS(=O)(=O)N1CCN(Cc2cc3nc(-c4cccc5[nH]ncc45)nc(N4CCOCC4)c3s2)CC1 [pictilisib]
# Summary of the method: as §1
# Sequence of UniProt Q9UQB8 (Q9UQB8 whole entry, looked up): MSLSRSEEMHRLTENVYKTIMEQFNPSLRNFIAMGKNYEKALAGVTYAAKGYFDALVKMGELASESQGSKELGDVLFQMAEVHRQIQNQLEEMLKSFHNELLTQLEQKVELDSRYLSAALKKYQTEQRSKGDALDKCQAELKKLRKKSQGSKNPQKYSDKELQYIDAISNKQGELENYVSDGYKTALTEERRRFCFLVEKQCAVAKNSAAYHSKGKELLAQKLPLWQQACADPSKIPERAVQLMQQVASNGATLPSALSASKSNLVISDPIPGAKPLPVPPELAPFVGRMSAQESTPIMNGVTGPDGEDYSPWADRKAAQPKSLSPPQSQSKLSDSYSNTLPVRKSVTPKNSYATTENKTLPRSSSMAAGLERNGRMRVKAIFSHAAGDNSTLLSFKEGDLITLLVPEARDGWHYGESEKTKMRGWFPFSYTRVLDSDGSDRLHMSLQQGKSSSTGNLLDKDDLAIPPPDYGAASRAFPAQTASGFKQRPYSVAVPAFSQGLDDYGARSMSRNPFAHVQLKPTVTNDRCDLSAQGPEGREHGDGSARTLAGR
# Sequence of UniProt P15056 (P15056 whole entry, looked up): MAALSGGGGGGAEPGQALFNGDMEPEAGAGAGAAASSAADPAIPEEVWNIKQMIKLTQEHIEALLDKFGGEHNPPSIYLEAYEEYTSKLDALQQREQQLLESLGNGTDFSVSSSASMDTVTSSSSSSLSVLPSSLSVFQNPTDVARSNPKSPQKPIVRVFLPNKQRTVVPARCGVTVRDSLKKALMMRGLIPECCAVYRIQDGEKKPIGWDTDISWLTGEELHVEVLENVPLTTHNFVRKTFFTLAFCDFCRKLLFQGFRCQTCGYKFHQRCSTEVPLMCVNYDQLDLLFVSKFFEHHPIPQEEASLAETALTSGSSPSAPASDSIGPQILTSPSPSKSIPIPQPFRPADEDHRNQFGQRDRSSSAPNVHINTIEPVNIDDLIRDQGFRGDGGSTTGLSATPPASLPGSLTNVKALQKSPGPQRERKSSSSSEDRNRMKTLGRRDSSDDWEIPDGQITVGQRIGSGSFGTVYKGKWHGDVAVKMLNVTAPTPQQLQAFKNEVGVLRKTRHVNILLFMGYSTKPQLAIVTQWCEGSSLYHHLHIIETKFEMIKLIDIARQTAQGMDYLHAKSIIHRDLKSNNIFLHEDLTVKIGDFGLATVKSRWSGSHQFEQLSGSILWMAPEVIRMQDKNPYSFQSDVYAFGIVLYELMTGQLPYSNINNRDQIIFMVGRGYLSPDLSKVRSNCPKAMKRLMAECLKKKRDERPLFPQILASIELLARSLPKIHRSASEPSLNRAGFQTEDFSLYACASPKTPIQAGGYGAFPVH
# Sequence of UniProt Q9NXW9 (Q9NXW9 whole entry, looked up): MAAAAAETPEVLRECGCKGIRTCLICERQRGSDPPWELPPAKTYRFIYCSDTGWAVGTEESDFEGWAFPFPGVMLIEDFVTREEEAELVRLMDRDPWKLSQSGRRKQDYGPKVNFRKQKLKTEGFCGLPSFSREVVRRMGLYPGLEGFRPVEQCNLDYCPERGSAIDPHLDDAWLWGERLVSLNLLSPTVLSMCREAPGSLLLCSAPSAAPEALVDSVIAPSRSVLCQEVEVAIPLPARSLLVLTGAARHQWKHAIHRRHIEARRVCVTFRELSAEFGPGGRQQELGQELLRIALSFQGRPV
# Sequence of UniProt P49748 (P49748 whole entry, looked up): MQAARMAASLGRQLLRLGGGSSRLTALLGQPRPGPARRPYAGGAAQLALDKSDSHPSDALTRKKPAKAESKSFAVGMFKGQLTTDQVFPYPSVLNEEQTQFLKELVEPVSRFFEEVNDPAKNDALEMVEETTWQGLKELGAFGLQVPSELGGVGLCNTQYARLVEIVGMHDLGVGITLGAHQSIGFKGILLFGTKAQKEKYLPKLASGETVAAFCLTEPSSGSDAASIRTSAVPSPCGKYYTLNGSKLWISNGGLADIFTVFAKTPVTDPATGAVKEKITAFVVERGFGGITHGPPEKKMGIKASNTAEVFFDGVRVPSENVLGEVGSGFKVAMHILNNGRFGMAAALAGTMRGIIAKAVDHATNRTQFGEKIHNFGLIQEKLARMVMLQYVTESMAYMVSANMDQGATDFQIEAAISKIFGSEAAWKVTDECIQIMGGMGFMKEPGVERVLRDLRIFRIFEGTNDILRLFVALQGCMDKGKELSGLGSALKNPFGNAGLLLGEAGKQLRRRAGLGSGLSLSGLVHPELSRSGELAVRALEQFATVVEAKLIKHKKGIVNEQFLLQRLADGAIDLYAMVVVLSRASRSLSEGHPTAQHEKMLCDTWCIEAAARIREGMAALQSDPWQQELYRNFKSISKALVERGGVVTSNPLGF
# Sequence of UniProt Q13895 (Q13895 whole entry, looked up): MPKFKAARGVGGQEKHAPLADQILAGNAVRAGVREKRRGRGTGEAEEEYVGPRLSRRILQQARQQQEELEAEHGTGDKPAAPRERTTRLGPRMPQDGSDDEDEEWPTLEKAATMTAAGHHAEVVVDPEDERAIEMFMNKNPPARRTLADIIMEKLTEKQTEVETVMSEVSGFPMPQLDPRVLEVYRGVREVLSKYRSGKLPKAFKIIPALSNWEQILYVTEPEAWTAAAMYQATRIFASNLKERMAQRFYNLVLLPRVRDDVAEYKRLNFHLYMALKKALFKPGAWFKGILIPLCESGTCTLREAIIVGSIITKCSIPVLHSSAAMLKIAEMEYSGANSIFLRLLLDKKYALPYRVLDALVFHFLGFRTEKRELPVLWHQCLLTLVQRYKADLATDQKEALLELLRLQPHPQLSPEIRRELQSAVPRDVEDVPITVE
# Sequence of UniProt Q8N6T3 (Q8N6T3 whole entry, looked up): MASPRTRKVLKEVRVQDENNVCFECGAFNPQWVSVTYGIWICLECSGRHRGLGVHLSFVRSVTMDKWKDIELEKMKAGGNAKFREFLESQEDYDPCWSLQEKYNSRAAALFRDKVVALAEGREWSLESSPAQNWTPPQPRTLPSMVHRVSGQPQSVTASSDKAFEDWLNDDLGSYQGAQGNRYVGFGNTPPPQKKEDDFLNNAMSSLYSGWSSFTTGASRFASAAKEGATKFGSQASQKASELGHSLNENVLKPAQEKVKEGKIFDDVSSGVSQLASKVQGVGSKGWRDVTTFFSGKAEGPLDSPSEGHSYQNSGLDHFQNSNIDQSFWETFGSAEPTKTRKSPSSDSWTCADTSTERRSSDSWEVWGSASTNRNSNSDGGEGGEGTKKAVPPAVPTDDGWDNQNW
# Sequence of UniProt P08758 (P08758 whole entry, looked up): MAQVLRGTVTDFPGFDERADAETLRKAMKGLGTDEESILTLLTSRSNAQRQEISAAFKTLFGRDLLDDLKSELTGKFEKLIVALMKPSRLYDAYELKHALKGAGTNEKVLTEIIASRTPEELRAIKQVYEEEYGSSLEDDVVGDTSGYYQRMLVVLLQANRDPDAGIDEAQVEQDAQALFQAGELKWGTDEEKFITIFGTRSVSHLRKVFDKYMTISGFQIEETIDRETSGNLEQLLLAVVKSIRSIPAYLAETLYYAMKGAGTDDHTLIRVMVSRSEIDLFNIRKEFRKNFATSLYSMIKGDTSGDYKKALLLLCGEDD
# Sequence of UniProt O95433 (O95433 whole entry, looked up): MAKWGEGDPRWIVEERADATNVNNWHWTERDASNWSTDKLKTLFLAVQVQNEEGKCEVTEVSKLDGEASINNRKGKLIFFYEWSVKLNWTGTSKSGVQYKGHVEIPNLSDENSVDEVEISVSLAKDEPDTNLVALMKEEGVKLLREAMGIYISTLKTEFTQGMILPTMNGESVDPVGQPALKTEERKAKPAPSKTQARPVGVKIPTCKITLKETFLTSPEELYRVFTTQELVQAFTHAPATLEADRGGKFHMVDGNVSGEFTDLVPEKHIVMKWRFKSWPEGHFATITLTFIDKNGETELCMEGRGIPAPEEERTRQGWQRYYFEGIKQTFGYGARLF
# Sequence of UniProt Q7Z3C6 (Q7Z3C6 whole entry, looked up): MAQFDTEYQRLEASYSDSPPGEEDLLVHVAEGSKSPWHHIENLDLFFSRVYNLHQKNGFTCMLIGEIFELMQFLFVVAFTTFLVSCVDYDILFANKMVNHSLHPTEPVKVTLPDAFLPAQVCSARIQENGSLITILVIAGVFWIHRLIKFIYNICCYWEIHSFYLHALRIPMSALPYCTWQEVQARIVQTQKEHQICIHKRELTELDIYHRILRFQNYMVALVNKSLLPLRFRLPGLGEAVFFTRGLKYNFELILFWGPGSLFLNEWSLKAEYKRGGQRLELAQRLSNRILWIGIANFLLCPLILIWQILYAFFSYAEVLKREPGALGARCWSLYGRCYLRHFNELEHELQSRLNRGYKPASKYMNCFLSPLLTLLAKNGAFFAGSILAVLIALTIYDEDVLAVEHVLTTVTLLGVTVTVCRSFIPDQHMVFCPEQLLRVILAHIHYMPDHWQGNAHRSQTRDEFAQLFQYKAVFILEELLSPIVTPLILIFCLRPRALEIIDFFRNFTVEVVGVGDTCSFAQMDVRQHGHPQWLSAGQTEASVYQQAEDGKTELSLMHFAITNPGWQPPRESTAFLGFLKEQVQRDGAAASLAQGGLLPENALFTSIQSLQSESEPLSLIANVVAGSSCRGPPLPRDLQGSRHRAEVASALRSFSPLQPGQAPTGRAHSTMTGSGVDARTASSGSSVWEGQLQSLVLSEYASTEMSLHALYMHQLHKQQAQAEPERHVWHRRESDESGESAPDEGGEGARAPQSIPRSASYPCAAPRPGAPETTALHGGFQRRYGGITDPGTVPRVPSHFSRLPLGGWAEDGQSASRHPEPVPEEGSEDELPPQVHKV
# Sequence of UniProt Q8TDN6 (Q8TDN6 whole entry, looked up): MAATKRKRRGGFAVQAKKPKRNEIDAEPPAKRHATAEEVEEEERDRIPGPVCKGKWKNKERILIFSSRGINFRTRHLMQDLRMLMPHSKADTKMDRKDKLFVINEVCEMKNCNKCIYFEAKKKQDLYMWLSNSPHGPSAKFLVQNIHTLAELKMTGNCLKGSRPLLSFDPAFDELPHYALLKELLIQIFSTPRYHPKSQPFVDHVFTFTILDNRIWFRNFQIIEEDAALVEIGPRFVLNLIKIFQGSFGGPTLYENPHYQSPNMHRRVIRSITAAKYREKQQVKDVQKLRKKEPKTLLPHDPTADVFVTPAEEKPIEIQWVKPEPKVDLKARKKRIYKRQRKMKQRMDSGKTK
Target,log2 fold change [1],log2 fold change (filanesib),log2 fold change (zotarolimus),log2 fold change (idasanutlin),log2 fold change (alisertib),log2 fold change [2],log2 fold change (gefitinib),log2 fold change [3],log2 fold change (lapatinib),log2 fold change (pictilisib)
ADD1 isoform 3 (UniProt P35611),0.071,0.013,-0.025,0.014,-0.059,-0.009,0.007,0.066,0.015,-0.004
ATG9A (UniProt Q7Z3C6),0.008,-0.113,-0.014,-0.003,0.064,-0.073,0.011,-0.015,-0.045,0.075
ALDH2 (UniProt P05091),-0.011,-0.142,0.055,-0.104,0.015,-0.006,0.028,0.069,-0.02,0.043
BAD (UniProt Q92934),-0.103,0.124,-0.073,-0.049,0.103,-0.016,0.115,0.068,-0.037,0.022
BCCIP (UniProt Q9P287),-0.022,0.06,0.031,-0.048,-0.086,0.033,0.036,-0.024,0.01,-0.024
ARFGAP1 (UniProt Q8N6T3),0.03,0.034,0.047,0.028,0.047,0,-0.022,-0.015,-0.038,-0.007
ATP9B (UniProt O43861),-0.019,0.192,-0.054,0.022,-0.039,0.023,0.101,0.178,0.019,0.012
BRIX1 (UniProt Q8TDN6),-0.006,0.574,0.132,0.397,-0.23,-0.224,-0.039,-0.193,0.218,-0.004
ACSM3 (UniProt Q53FZ2),0.134,-0.056,0.009,-0.017,-0.033,0.101,-0.034,0.028,-0.025,0.198
AHSA1 (UniProt O95433),-0.029,-0.061,0.003,-0.064,-0.037,0.109,0.022,0.031,-0.02,-0.023
ACO2 (UniProt Q99798),-0.101,-0.081,0.015,-0.086,-0.016,0.036,0.008,0.071,-0.018,0.041
ANXA5 (UniProt P08758),0.033,-0.033,0.049,-0.013,-0.006,0.009,0.05,-0.032,0.015,-0.021
BID isoform 2 (UniProt P55957),0.045,0.016,0.08,0.016,-0.045,-0.006,0,0.089,0.005,0.038
BAIAP2 (UniProt Q9UQB8),0.014,-0.029,-0.016,-0.003,0.008,-0.131,-0.026,-0.024,0.036,0
ALDH6A1 (UniProt Q02252),-0.128,-0.025,0.024,-0.032,-0.09,0.029,0.04,0.066,0.02,0.063
BYSL (UniProt Q13895),-0.033,0.078,0.065,-0.057,0.022,0.207,-0.03,-0.057,0.032,-0.022
ACADVL isoform 3 (UniProt P49748),0,-0.069,0.019,-0.04,-0.031,-0.089,-0.019,0.025,-0.12,0.093
ADD3 isoform 2 (UniProt Q9UEY8),-0.022,-0.025,0.186,-0.276,-0.042,0.094,,-0.003,-0.028,0.125
ATP6V1C1 (UniProt P21283),-0.012,0.029,0.08,0.016,-0.069,-0.091,-0.286,-0.206,-0.046,-0.022
ARL6IP6 (UniProt Q8N6S5),-0.113,-0.014,-0.03,-0.088,0.004,-0.042,-0.021,0.036,0.004,0.005
ABCA3 (UniProt Q99758),-0.044,0.062,0.03,-0.021,,0.147,,,-0.084,0.01
ALKBH4 (UniProt Q9NXW9),-0.203,-0.036,0.06,-0.036,0.086,-0.058,,0.014,-0.023,0.106
BRAP (UniProt Q7Z569),0.062,0.02,0.01,0.028,-0.058,-0.108,0.053,-0.134,0.073,-0.055
ATP7B (UniProt P35670),-0.02,0.087,-0.075,-0.233 (active),-0.02,-0.011,0.028,0.026,0.061,0.061
BRAF (UniProt P15056),-0.031,-0.05,-0.004,-0.047,0.007,-0.076,0.012,0.015,,-0.061
BRD8 (UniProt Q9H0E9),-0.013,0.064,-0.029,0.08,-0.061,-0.032,0.005,0.017,-0.009,0.103
ATP5IF1 (UniProt Q9UII2),-0.02,-0.067,0.004,0.093,-0.062,0.024,0.013,0.03,-0.043,-0.016
ACACB (UniProt O00763),-0.019,0.258,0.132,-0.042,-0.168,0.039,-0.02,-0.371,0.068,0.038
ABCA4 (UniProt P78363),0.394,0.076,0.031,-0.02,-0.071,,0.014,-0.007,,0.135
AASDH (UniProt Q4L235),-0.13,-0.01,-0.221,,-0.141,0.041,-0.143,0.207,0.063,0.093
